Test results taken from PubChem BioAssay (NCATS).
Values joined by “and” are separate entries in the source; they are usually repeats but may differ in a detail not shown here. Equal entries are not always repeated. Records with an inconclusive call do not appear. Active and inactive are the calls of the source. Unless noted, calls follow the shape of the dose curve; as a rule, active = well fitted curve in the direction sought with a large enough effect; inconclusive = small, poorly fitted or top-dose-only effect, or another doubt; inactive = no such curve, though single readings can be large; an effect the other way counts as inactive or inconclusive.

What was measured:
CP315 = assay: qHTS profiling for inhibitors of Plasmodium falciparum proliferation (AID 504749); also: nearly all actives have a fitted effect of over 60% in size; also: potency is read from the fitted curve at half-maximal effect; details: P. falciparum in erythrocytes, SYBR Green DNA, 72 h; series mostly up to 28.7 µM
How it was run: (§1)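 Each compound contacts P. falciparum-infected red blood cells for 72 h at 37 C; lysis buffer (Tris, EDTA, saponin, Triton X, SYBR Green I) is added and fluorescence measured next morning; values normalized to controls.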

ICS = assay: as above; details: P. falciparum in erythrocytes, SYBR Green DNA, 72 h; series mostly up to 28.7 µM
How it was run: as §1

JCK = assay: as above; details: P. falciparum in erythrocytes, SYBR Green DNA, 72 h; series mostly up to 28.7 µM
How it was run: as §1

[1] = target: Lysosomal acid glucosylceramidase (Homo sapiens) (UniProt P04062); assay: Glucocerebrosidase-p2 (AID 348; in the data active = potency below about 10 µM; also: potency is read from the fitted curve at half-maximal effect); details: purified GBA, blue fluorogenic substrate, 40 min
Lysosomal acid glucosylceramidase (Homo sapiens), sequence (P04062 whole entry, looked up): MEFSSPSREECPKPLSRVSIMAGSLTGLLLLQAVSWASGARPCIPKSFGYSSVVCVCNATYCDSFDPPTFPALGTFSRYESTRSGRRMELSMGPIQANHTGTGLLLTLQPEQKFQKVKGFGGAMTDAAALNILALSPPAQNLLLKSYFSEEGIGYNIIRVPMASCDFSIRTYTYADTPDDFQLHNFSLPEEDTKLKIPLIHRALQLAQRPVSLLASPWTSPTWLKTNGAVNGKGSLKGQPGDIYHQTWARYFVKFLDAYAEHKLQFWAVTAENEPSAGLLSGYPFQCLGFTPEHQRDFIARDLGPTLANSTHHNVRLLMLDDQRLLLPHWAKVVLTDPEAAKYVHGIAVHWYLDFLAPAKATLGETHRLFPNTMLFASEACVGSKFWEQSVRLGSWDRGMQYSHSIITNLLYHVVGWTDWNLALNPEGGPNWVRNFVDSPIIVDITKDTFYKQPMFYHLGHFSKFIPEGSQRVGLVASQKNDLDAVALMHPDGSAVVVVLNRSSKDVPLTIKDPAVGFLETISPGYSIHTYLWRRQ
How it was run: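 Normal human glucocerebrosidase (0.2 nM) with blue fluorogenic substrate (80 uM final) in citrate/phosphate pH 5.9 with 10mM sodium taurocholate, 0.01% tween-20; 40 min RT, NaOH/glycine stop; fluorescence Ex 365/Em 440; AC50 from a titration from 0.6 nM upwards.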

[2] = target: Peroxisome proliferator-activated receptor gamma (Homo sapiens) (UniProt P37231); assay: qHTS assay for small molecule agonists of peroxisome proliferator-activated receptor gamma signaling (AID 588536; active = well fitted curve in the direction sought with a large enough effect in the signal ratio, with a control signal flat, not every such curve was filed as active; the % refers to the signal ratio;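 also: 0% = DMSO basal wells and 100% = rosiglitazone at 2 µM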); details: HEK293 PPARg-UAS-bla, beta-lactamase ratio, 16 h, percent of rosiglitazone response, DMSO as zero; series mostly up to 76.7 µM
Peroxisome proliferator-activated receptor gamma (Homo sapiens), sequence (P37231 whole entry, looked up): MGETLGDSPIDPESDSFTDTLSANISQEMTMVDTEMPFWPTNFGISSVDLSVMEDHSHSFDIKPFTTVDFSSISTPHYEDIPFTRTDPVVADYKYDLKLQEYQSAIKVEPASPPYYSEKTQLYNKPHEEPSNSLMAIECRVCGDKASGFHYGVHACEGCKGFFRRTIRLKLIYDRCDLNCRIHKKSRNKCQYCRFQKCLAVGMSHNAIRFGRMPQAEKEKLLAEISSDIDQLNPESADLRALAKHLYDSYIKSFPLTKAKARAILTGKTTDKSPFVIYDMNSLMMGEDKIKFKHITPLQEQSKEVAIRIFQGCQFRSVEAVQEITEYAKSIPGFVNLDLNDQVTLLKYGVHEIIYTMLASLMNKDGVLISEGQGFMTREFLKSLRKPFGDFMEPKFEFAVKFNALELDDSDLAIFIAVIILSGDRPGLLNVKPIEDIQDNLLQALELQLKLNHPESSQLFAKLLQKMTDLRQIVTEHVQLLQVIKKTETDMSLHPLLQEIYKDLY
How it was run: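 Cells were plated and held 6–6.5 h at 37 C, then compounds were added as a titration series. After a further 16 h, CCF4 dye was loaded for 2 h at room temperature and emission at 460/530 nm recorded.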

[3] = target: Peroxisome proliferator-activated receptor gamma (Homo sapiens) (UniProt P37231); assay: qHTS assay for small molecule antagonists of peroxisome proliferator-activated receptor gamma signaling (AID 588537; active = well fitted inhibition curve with a large enough effect in the signal ratio, with a control signal flat, not every such curve was filed as active; the % refers to the signal ratio;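 also: reporter cells co-stimulated with 50 nM rosiglitazone agonist during compound treatment; % of control where 0% means no effect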); details: HEK293 PPARg-UAS-bla, beta-lactamase ratio, antagonist mode; series mostly up to 76.8 µM
How it was run: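 Fluorescence at 460 and 530 nm (405 nm excitation) reported beta-lactamase cleavage of CCF4 after 2 h room-temperature loading. HEK293 reporter cells in 1% charcoal/dextran-treated FBS had received compound and rosiglitazone for 16 h.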

[4] = target: Thyroid hormone receptor beta (Homo sapiens) (UniProt P10828); assay: qHTS assay for small molecule agonists of thyroid hormone receptor beta signaling (AID 588545; calls by dose curve;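 also: 0% = DMSO only and 100% = 10 nM T3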); details: TR-UAS-bla GripTite HEK 293, beta-lactamase ratio, agonist mode, 18 h, percent of T3 response, DMSO as zero; series mostly up to 76.7 µM
Thyroid hormone receptor beta (Homo sapiens), sequence (P10828 whole entry, looked up): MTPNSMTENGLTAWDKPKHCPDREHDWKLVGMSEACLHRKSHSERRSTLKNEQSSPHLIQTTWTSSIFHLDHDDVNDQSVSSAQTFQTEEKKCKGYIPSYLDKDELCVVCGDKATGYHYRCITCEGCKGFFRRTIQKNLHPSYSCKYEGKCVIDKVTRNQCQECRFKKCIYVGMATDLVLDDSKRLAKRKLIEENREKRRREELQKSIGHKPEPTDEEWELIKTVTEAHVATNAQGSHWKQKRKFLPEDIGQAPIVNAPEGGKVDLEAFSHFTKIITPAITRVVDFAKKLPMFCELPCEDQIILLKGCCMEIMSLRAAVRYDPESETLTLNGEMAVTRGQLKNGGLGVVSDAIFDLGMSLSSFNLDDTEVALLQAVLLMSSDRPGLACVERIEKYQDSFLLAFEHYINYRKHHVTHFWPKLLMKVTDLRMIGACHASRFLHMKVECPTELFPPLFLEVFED
How it was run: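 TR-UAS-bla-GripTite HEK 293 cells in medium with 2% charcoal/dextran FBS, 0.1 mM NEAA and 1 mM sodium pyruvate were treated with titrated compounds for 18 hrs at 37 C. Beta-lactamase reporter was read with CCF4 dye (ex 405, em 460/530 nm); EC50 from Hill fits.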

[5] = qHTS assay for small molecule antagonists of retinoid X receptor alpha signaling (AID 588546; active = well fitted inhibition curve with a large enough effect in the signal ratio, with a control signal flat, not every such curve was filed as active; the % refers to the signal ratio;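 also: cells stimulated with 9-cis-retinoic acid as agonist; % is scaled to controls: 0 for no effect and ±100 for the full control effect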); details: HEK293T RXRa-UAS-bla, beta-lactamase ratio, antagonist mode; measured here: W530 green channel, cytotoxicity proxy
How it was run: (§2)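 Beta-lactamase reporter inhibition, read as CCF4 fluorescence ratio (ex 405, em 460/530 nm) after 2 h at RT. HEK293T UAS-bla cells, 2500/well, were stimulated with 9-cis-RA at 500 or 100 nM final alongside test compound for 18 h at 37 C.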

[6] = target: Retinoic acid receptor RXR-alpha (Homo sapiens) (UniProt P19793); assay: as above; details: HEK293T RXRa-UAS-bla, beta-lactamase ratio, antagonist mode
Retinoic acid receptor RXR-alpha (Homo sapiens), sequence (P19793 whole entry, looked up): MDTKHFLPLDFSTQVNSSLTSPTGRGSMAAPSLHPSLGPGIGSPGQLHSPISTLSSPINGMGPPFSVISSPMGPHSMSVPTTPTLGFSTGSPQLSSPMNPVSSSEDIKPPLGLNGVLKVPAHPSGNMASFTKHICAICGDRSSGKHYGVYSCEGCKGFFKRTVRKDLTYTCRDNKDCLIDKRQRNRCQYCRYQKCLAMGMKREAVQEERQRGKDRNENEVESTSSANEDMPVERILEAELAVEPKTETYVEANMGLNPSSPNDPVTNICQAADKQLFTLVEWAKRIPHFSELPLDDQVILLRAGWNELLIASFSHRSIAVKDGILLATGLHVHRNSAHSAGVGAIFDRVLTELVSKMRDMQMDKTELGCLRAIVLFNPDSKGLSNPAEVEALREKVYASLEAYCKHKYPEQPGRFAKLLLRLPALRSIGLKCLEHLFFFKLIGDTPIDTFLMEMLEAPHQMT
How it was run: as §2

[7] = qHTS assay for small molecule activators of the p53 signaling pathway (AID 651743; active = well fitted activation curve with a large enough effect in the signal ratio, not every such curve was filed as active; the % refers to the signal ratio; also: % of control where 0% means no effect); details: HCT-116 p53RE-bla, beta-lactamase FRET ratio, 16 h; stronger effect = higher value
How it was run: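 Following 16 hours of compound exposure at 37 C, HCT-116 cells bearing the p53RE-bla reporter were loaded with LiveBLAzer B/G FRET substrate for 2 hours at room temperature and fluorescence intensity was recorded.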

[8] = qHTS assay for environmental chemicals that activate the Aryl hydrocarbon Receptor (AhR) signaling pathway (AID 651777); details: 1A2-DRE human hepatoma cells, luciferase, 24 h; stronger effect = higher value; also: % of control where 0% means no effect; nearly all actives have a fitted effect of over 15% in size
How it was run: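 Stable CYP1A2 promoter/DRE-luciferase human hepatoma line treated 24 hr; One-Glo luminescence, 30 min RT.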

[9] = target: Peroxisome proliferator-activated receptor alpha (Homo sapiens) (UniProt Q07869); assay: qHTS assay for small molecule agonists of the peroxisome proliferator-activated receptor alpha (PPARalpha) signaling pathway (AID 651778); details: PathHunter PPARalpha complementation, chemiluminescence, 6 h; stronger effect = higher value; also: % of control where 0% means no effect
Peroxisome proliferator-activated receptor alpha (Homo sapiens), sequence (Q07869 whole entry, looked up, the tested form may be a part): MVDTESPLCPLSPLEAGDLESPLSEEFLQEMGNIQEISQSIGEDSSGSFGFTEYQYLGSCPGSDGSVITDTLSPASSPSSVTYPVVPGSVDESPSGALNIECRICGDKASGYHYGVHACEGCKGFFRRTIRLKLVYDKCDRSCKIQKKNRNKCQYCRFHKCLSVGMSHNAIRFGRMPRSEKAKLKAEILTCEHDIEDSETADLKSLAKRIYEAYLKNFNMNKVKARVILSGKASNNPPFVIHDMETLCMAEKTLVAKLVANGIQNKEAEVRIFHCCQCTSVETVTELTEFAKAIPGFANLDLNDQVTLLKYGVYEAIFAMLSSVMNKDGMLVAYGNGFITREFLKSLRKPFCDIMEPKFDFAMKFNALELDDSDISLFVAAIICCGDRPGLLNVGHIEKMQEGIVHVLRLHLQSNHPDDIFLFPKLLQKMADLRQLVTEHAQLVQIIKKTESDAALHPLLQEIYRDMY
How it was run: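 Enzyme-fragment complementation assay in which ligand-bound PPARalpha translocates and forms an active enzyme that generates chemiluminescence. Cells were plated overnight, exposed to compound for 6 hr at 37 C, and then given detection reagent for 60 min at room temperature.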

[10] = qHTS assay for small molecule agonists of the antioxidant response element (ARE) signaling pathway measured by Nrf2-dependant transcriptional activity - cell viability counter screen (AID 720653; active = well fitted curve in the direction sought with a large enough effect in the repeat runs; an effect the other way counts as inactive or inconclusive; also: % is scaled to controls: 0 for no effect and ±100 for the full control effect); details: ARE-bla HepG2 viability, CellTiter-Glo ATP luminescence, 16 h; max response: stronger effect = lower value
How it was run: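 ARE-bla HepG2 cells treated with compounds for 16 h at 37C; this counter screen measures viability as intracellular ATP by CellTiter-Glo luminescence after 30 min at room temperature.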

[11] = qHTS assay for cell viability of HEK293 cells (AID 743288); details: ATP luminescence (CellTiter-Glo), 18 h; max response: stronger effect = lower value; also: % is scaled to controls: 0 for no effect and ±100 for the full control effect; nearly all actives have a fitted effect of over 50% in size
How it was run: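 HEK293, 18 h, 37 C, ATP luminescence. Cells at 2,000/well were allowed at least 5 h to settle before dosing; CellTiter-Glo developed 30 min at RT.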

[12] = qHTS assay for cell viability of the p53RE-bla HCT-116 cell line (AID 743292); details: p53RE-bla HCT-116 viability, ATP luminescence, 16 h; series mostly up to 95 µM; also: % is scaled to controls: 0 for no effect and ±100 for the full control effect; nearly all actives have a fitted effect of over 55% in size
How it was run: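 Readout: CellTiter-Glo luminescence after 30 min RT. Treatment: compounds in DMSO, 16 h, 37 C. Cells: CellSensor p53RE-bla HCT-116, 4,000/well, preincubated 5 h.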

[13] = Viability counterscreen for antagonist of constitutive androstane receptor (CAR) against the NCATS DSHEA and TCM libraries (AID 1794837); details: CAR reporter cell line viability counterscreen, qHTS; series mostly up to 40 µM;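 also: compound exposure lasted 24 h before viability reading; 0% is about no effect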
How it was run: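 Counterscreen performed in a 1536-well qHTS format using HepG2-CYP2B6-hCAR cells; samples titrated in the presence of 48 uM CITCO, with viability measured fluorometrically (405/540 nm) after 24 h.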

[14] = Viability counterscreen for agonist of constitutive androstane receptor (CAR) against the NCATS DSHEA and TCM libraries (AID 1794838); details: HepG2 cell viability counterscreen, CAR agonist assay, co-treated with 0.75 µM CAR antagonist; series mostly up to 40 µM;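 also: cells exposed to compound for 24 h; 0% is about no effect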
How it was run: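 Multiplexed counterscreen: after 24 h compound exposure with 0.75 uM PK11195, HepG2-CYP2B6-hCAR viability was quantified fluorimetrically (CellTiter-Fluor, 405/540 nm) prior to the ONE-Glo luciferase read.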

[15] = target: Nuclear receptor subfamily 1 group I member 3 (Homo sapiens) (UniProt Q14994); assay: Primary qHTS for agonist of constitutive androstane receptor (CAR) against the NCATS DSHEA and TCM libraries (AID 1794839); details: CAR agonist reporter cells, qHTS luminescence, CAR antagonist co-added at 0.75 µM; series mostly up to 40 µM;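 also: HepG2 cells expressing human CAR with a CYP2B6 reporter plus PK11195 antagonist; luciferase reporter luminescence read with ONE-Glo; 0% is about no effect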
Nuclear receptor subfamily 1 group I member 3 (Homo sapiens), sequence (Q14994 whole entry, looked up): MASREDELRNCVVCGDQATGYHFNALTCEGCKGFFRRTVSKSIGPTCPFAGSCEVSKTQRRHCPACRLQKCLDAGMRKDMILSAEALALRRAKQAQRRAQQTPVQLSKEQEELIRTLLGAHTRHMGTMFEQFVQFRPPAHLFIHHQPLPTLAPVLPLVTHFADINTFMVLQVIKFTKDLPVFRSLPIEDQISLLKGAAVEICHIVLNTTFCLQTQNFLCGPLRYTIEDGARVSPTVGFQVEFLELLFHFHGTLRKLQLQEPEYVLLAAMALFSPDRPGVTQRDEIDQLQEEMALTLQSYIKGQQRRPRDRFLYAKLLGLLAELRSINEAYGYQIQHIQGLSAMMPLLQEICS
How it was run: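 Concentration–response screen in HepG2-CYP2B6-hCAR cells under 0.75 µM PK11195; 24 h exposure; luminescent reporter signal with multiplexed fluorescent viability.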

[16] = HepG2 viability counterscreen (readout 2: ATP content) against the NCATS DSHEA and TCM libraries (AID 1794840); details: ATP content luminescence; series mostly up to 27.3 µM;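 also: HepG2 cells exposed to substances for about 24 h; 0% is about no effect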
How it was run: (§3)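 After HepG2 cells attach for ~4 h, substances are added and incubated ~24 h at 37C, 5% CO2. GF-AFC fluorescence then CellTiter-Glo luminescence give protease and ATP readouts.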

[17] = HepG2 viability counterscreen (readout 1: protease activity) against the NCATS DSHEA and TCM libraries (AID 1794841); details: qHTS concentration series; series mostly up to 27.3 µM;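 also: cells exposed to compounds for about 24 h before the protease read; 0% is about no effect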
How it was run: as §3

C[C@@H](C(=O)O)c1ccc(-c2ccccc2)c(F)c1
inactive: Potency (CP315) | Potency (ICS) | Potency (JCK)

CCOC(=O)C(CCc1ccccc1)NC1CCc2ccccc2N(CC(=O)O)C1=O (stereo not given)
inactive: Potency (CP315) | Potency (JCK)
active: Potency (ICS) 6.31 µM

NCCC[C@@H](N)C(=O)O
inactive: Potency [1] > 11.4 µM

CC(C)=CCC/C(C)=C/CC/C(C)=C/CO
-7.11%: max response [5]
inactive: outcome [2] | outcome [3] | outcome [4] | max response [6] 5.64% | activation [7] 1.11% | activation [8] 1.51% | max response [9] 2.41% | max response [10] -6.95% | max response [11] -6.29% | Potency [12]

CC/C=C\C/C=C\C/C=C\C/C=C\C/C=C\CCCCCC(=O)O
inactive: viability change, negative = cytotoxic [13] -12.7% [at 5 µM] | activity change, negative = cytotoxicity [14] -18.6% [at 5 µM] | activation [15] -16.7% [at 5 µM] | activity change, negative = cytotoxic [16] -0.254% [at 3.42 µM] | activity change, negative = inhibition [17] -1.31% [at 3.42 µM]

CCCCC[C@H](O)CC(=O)CCc1ccc(O)c(OC)c1
inactive: outcome [13] | outcome [14] | outcome [15] | outcome [16] | outcome [17]

C[C@@H](C[C@H](N)C(=O)O)C(=O)O
inactive: Potency [1] > 11.4 µM

CC(=O)[C@H]1[C@H](C#N)C[C@H]2[C@@H]3CC=C4C[C@@H](O)CC[C@]4(C)[C@H]3CC[C@@]21C
inactive: outcome [2] | outcome [3] | outcome [4] | max response [6] -3.98% | activation [7] 0.753% and -1.56% | activation [8] -1.23% and 0.356% | max response [9] -0.257% and 0.0087% | max response [10] -9.55% and -3.25% | max response [11] -20.6% and -13.5% | Potency [12]
9.02%: max response [5]
